For part of these data: Entries with a potency or affinity are not part of this list.
Experiments:
Staphylococcus aureus = experiment: Antibacterial activity against Staphylococcus aureus MRSA ATCC 43300 (CO-ADD:GP_020); MIC in CAMBH media using NBS plates, by Resazurin F(560/590); assay type: functional; settings: Concentration 20 uM, ASSAY_TEST Inhibition of Bacterial Growth, detection method Resazurin, Fluorescence (ex560/em590), MEDIA CAMHB, plate type 384well, CORNING #3640, time 18 hr
Acinetobacter baumannii = experiment: Antibacterial activity against Acinetobacter baumannii ATCC 19606 (CO-ADD:GN_034); MIC in CAMBH media using NBS plates, by Resazurin F(560/590); assay type: functional; settings: Concentration 20 uM, ASSAY_TEST Inhibition of Bacterial Growth, detection method Resazurin, Fluorescence (ex560/em590), MEDIA CAMHB, plate type 384well, CORNING #3640, time 18 hr
Escherichia coli = experiment: Antibacterial activity against Escherichia coli ATCC 25922 (CO-ADD:GN_001); MIC in CAMBH media using NBS plates, by Resazurin F(560/590); assay type: functional; settings: Concentration 20 uM, ASSAY_TEST Inhibition of Bacterial Growth, detection method Resazurin, Fluorescence (ex560/em590), MEDIA CAMHB, plate type 384well, CORNING #3640, time 18 hr
Klebsiella pneumoniae = settings: Concentration 20 uM; ASSAY_TEST Inhibition of Bacterial Growth; detection method Absorption (OD600); MEDIA CAMHB; plate type 384well; NBS; CORNING #3640; time 18 hr
Candida albicans = settings: 20 µM
Cryptococcus neoformans = settings: Concentration 20 uM; ASSAY_TEST Inhibition of Fungal Growth; detection method Resazurin; Absorption (OD600-OD570); plate type 384well; NBS; CORNING #3640

Row | SMILES | Inhibition (Staphylococcus aureus) | Inhibition (Acinetobacter baumannii) | Inhibition (Escherichia coli) | Inhibition (Klebsiella pneumoniae) | Inhibition (Candida albicans) | Inhibition (Cryptococcus neoformans)
1 | Cc1nnc2nc(-c3ccccc3)nc(-c3ccccc3)n12 | -12.94% | 8.22% | 2.26% | 4.14% | 4.58% | -11.59%
2 | Cc1ccc(/N=N\c2c(O)ccc3[nH]nnc23)cc1 | -9.42% | -9.08% | 4.02% | 11.98% | 13.2% | -12.82%
3 | Cn1ncc2c(Nc3ccccc3Cl)nc(Nc3ccccc3Cl)nc21 | 12.86% | -3.35% | -7.44% | 23.76% | 8.17% | -4.25%
4 | C=C1S/C(=N\c2c(C)cccc2Cl)N(C(=O)c2sc3ccccc3c2Cl)C12CCCCC2 | 4.2% | 0.82% | -2.79% | 4.92% | 5.73% | 0.57%
5 | CCOc1ccc(NC(=S)NC(=O)c2ccco2)cc1 | 8.6% | 0.34% | 3.81% | 5.03% | 7.98% | -14.9%
6 | Cc1ccc(NC(=O)N2CCCCC2)cc1[N+](=O)[O-] | 0.24% | -10.39% | 3.85% | 3.41% | 6.56% | -11.71%
7 | O=C(Nc1cccc([N+](=O)[O-])c1)c1cc2ccccc2cc1O | -1.88% | -9.44% | 23.78% | 3.58% | 12.7% | -10.5%
8 | Cc1cnc2c(N)cc(C)c(C)c2c1 | 23.12% | -5.88% | 9.48% | 9.31% | 23.1% | -10.43%
9 | Cc1nc2ccccc2c(N)c1-c1cc(C)c2c(C)nc3ccccc3c2n1 | -4.42% | 8.74% | -14.9% | 5.08% | 2.89% | 18.77%
10 | CC(=O)NCC(O)c1ccc([N+](=O)[O-])cc1 (stereo not given) | 9.36% | -9% | 7.49% | 22.16% | 1.24% | 2.12%
11 | Cn1c(=O)c2nc(N3CCCCC3)[nH]c2n(C)c1=O | 0.06% | -5.37% | 9.83% | 1.37% | -1.65% | -9.97%
12 | CC(C)C(=O)Nc1cccnc1 | -3.96% | -12.43% | 9.68% | 6.6% | 0.24% | 8.85%
13 | Cc1ccccc1N=C(S)Nc1ccccn1 | -11.3% | 17.16% | -8.87% | 16.17% | 15.5% | 4.14%
14 | COc1cccc(-c2nnc(N)o2)c1 | 11.58% | -10.93% | 4.71% | 8.97% | 1.68% | -2.41%
15 | CCC/C(C)=C/c1ccc(CC)cn1 | 1.51% | -4.3% | -16.08% | 8.87% | 3.23% | 27.41%
16 | N#Cc1cc(-c2ccccc2)[nH]c1-c1nccc2ccccc12 | -0.89% | -11.99% | 7.81% | 10.89% | 17.5% | -6.55%
17 | CC(C)c1ccc(-c2nc3ccccc3s2)cc1 | 16.1% | 2.02% | 4.01% | 12.27% | 8.12% | -7.1%
18 | COc1ccc(CC(=O)c2ccc(O)cc2O)cc1 [ONONETIN] | 1.4% | 4.43% | 2.27% | 20.95% | 17.6% | -13.72%
19 | Cc1c(C(C)(C(=O)O)c2c(C)n(C)c3ccccc23)c2ccccc2n1C | 11.46% | 7.57% | 2.78% | 3.48% | 9.04% | -5.48%
20 | O=C(CN1CCOCC1)N1CCOCC1 | 15.46% | -15.04% | 7.84% | 3.48% | -1.35% | -8.59%
21 | CC(C)(C)CC(C)(C)N1CN=C(S)NC1 | 14.76% | 8.83% | 1.22% | 6.38% | 1.25% | -7.67%
22 | Oc1ccc2ccccc2c1/N=N/c1ccc(F)cc1 | 3.11% | 4.07% | -0.77% | 13.5% | -3.66% | -8.4%
23 | CCOC(=O)c1ccc2c(c1)NCc1cccc(OC)c1O2 | 4.26% | -16.83% | 9.22% | 6.83% | 9.96% | -17.21%
24 | Cn1c(N)c(/N=N/c2ccc(S(N)(=O)=O)cc2)c(=O)n(C)c1=O | 19.52% | 4.45% | 15.26% | 20.82% | 2.91% | -0.3%
25 | CNC(=O)Nc1ccc(S(N)(=O)=O)cc1 | -4.03% | 14.32% | -4.85% | 19.46% | 3.31% | 0.61%
